Data published in the supplement of paper PMC10849652.
About 7,900 targets were measured; listed, in parts, are those with a hit and a random draw of the rest. About 0.6% of all pairs of compound and target were hits. Unmarked numbers belong to inactive results.

Columns and labels:
Experiment in all cases: log2 fold change, soluble protein after heating vs DMSO (PISA); higher = thermal stabilisation; K562 cells, 10 uM, 30 min; active = over 0.2 and 3.5 SD of the protein, either way, in both replicates (recomputed)
[1] = compound: C1COCCN1CCN2C3=CC=CC=C3N=C2NC(=O)C4=CC(=CC=C4)[N+](=O)[O-] [IRAK-1-4 Inhibitor I]
Summary of the method: (§1)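 Aliquots of K562 cells (2×10^6 cells/mL) treated with 10 μM compound for 30 min were heated for 3 min over 48°C-58°C. After pooling and extraction in PBS with 0.5% NP-40 at 4°C, soluble protein from a 21,000xg, 90 min spin was quantified by TMTpro 16plex LC-MS/MS with channel sums equalised. Thermal stability is expressed against control samples, from duplicates, as a log2 fold change.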

[2] = compound: C=CC(=O)N1CCC[C@@H](n2nc(-c3ccc(Oc4ccccc4)cc3)c3c(N)ncnc32)C1 [ibrutinib]
Summary of the method: as §1

[3] = compound: CC(=O)c1cnc2ccc(-c3cc(Cl)c(O)c(Cl)c3)nc2c1N[C@H]1CC[C@H](CN(C)C)CC1
Summary of the method: as §1

[4] = compound: CC(C)(C)Cn1c(N)nc2ccc(-c3[nH]c(C(C)(C)C)nc3-c3ccc(F)cc3)nc21 [ralimetinib]
Summary of the method: as §1

[5] = compound: CC(C)(O)CC(=O)NCCn1ccc2ncnc(Nc3ccc(Oc4cccc(C(F)(F)F)c4)c(Cl)c3)c21
Summary of the method: as §1

[6] = compound: CC(C)C1=C2N=C(C=C(N2N=C1)NCC3=CC=CC=C3)NCCCCCCN
Summary of the method: as §1

[7] = compound: CC(C)C[C@@H](C=O)NC(=O)[C@H](CC(C)C)NC(=O)[C@H](CC(C)C)NC(=O)OCc1ccccc1
Summary of the method: as §1

[8] = compound: CC(C)N(C[C@H]1O[C@@H](n2cnc3c(N)ncnc32)[C@H](O)[C@@H]1O)[C@H]1C[C@@H](CCc2nc3cc(C(C)(C)C)ccc3[nH]2)C1 [pinometostat]
Summary of the method: as §1

[9] = compound: CC1=C(C(CC(=O)N1)C2=CC=C(C=C2)C(F)(F)F)C(=O)NC3=C(C=C4C(=C3)C=NN4)F
Summary of the method: as §1

[10] = compound: CC1=C(C2=C(C=C1)C(=O)C3=CC=CC=C3N2CCCN)C
Summary of the method: as §1

[11] = compound: CC1=C(C=C(C=C1)NC(=O)C2=CC(=CC=C2)C(C)(C)C#N)NC3=CC4=C(C=C3)N=CN(C4=O)C
Summary of the method: as §1

[12] = compound: CC1=C(C=C(C=C1)NC(=O)C2=CC(=CC=C2)N(C)C)NC(=O)C3=CC=C(C=C3)O
Summary of the method: as §1

[13] = compound: CC1=CC=C(C=C1)SC2=C3C=C(SC3=CN=C2)C(=O)N
Summary of the method: as §1

[14] = compound: CC1=NC(=CC=C1)C2=C(N=C(N2)C(C)(C)C)C3=CC4=NC=CN=C4C=C3
Summary of the method: as §1

[15] = compound: CCCCN(Cc1ccc(C(=O)NO)cc1)C(=O)Nc1ccccc1 [Nexturastat A]
Summary of the method: as §1

[16] = compound: CCCS(=O)(=O)Nc1ccc(F)c(C(=O)c2c[nH]c3ncc(-c4ccc(Cl)cc4)cc23)c1F [vemurafenib]
Summary of the method: as §1

[17] = compound: CCCS(=O)(=O)Nc1ccc(F)c(C(=O)c2c[nH]c3ncc(Cl)cc23)c1F
Summary of the method: as §1

[18] = compound: CCCc1cc(C)[nH]c(=O)c1CNC(=O)c1cc(-c2ccnc(N3CCN(C)CC3)c2)cc2c1cnn2C(C)C
Summary of the method: as §1

[19] = compound: CCN(CC)Cc1ccc2cc(COC(=O)Nc3ccc(C(=O)NO)cc3)ccc2c1 [givinostat]
Summary of the method: as §1

[20] = compound: CCN(CCCOc1ccc2c(Nc3cc(CC(=O)Nc4cccc(F)c4)[nH]n3)ncnc2c1)CCOP(=O)(O)O [barasertib]
Summary of the method: as §1

Chain of UniProt Q16531 (Q16531 whole entry, looked up): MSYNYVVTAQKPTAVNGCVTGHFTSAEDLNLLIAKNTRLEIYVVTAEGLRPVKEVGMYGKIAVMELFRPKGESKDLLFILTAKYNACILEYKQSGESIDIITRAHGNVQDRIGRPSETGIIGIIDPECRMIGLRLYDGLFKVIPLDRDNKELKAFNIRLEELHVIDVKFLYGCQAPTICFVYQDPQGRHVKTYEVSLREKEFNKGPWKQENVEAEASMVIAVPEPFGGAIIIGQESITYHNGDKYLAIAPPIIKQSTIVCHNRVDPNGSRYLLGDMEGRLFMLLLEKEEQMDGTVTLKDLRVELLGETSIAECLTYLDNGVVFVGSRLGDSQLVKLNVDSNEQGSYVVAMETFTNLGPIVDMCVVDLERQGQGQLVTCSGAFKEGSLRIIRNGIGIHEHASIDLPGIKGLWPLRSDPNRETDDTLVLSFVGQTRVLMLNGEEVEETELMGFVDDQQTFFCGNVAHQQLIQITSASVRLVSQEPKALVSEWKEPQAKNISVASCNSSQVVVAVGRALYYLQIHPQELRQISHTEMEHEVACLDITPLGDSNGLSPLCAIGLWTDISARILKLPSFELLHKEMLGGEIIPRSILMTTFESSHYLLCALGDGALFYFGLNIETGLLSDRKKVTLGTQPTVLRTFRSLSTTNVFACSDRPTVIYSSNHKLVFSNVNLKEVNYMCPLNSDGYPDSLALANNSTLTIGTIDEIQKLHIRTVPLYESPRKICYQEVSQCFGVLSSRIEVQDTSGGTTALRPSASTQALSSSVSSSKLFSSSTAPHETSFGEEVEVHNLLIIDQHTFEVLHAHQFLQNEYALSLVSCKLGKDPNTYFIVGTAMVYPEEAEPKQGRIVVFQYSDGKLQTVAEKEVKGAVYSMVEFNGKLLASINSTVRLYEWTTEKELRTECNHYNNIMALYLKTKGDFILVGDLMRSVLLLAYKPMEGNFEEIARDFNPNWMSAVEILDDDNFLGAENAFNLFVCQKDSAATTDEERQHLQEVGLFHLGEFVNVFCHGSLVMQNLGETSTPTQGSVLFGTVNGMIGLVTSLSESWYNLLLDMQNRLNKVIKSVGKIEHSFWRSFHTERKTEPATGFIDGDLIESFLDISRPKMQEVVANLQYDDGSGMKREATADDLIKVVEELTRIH
Chain of UniProt Q13409 (Q13409 whole entry, looked up): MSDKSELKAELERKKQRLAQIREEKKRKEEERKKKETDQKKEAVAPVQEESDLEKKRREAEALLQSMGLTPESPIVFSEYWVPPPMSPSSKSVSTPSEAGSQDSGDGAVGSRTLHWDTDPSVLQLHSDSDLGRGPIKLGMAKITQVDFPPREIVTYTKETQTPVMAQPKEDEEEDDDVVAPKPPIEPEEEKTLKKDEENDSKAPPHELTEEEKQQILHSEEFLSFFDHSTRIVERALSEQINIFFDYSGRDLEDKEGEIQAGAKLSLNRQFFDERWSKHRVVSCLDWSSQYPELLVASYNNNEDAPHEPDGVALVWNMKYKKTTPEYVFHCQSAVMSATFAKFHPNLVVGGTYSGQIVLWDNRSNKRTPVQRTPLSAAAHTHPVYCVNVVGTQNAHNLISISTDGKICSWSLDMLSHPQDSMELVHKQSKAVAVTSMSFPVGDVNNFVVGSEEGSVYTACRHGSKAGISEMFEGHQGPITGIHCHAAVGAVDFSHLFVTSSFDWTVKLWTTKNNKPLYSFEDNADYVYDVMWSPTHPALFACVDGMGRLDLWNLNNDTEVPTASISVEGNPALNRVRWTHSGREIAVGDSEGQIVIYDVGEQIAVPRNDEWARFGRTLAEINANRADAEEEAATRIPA
Chain of UniProt O75477 (O75477 whole entry, looked up): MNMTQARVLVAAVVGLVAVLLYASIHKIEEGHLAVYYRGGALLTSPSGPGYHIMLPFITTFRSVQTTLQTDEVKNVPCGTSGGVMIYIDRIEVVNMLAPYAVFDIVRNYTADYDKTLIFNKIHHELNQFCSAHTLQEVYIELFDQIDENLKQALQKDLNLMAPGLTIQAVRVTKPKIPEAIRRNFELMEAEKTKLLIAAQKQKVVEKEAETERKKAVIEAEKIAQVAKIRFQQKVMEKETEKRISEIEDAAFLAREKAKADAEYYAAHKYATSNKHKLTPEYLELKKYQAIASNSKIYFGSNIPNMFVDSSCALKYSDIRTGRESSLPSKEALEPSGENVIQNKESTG
Chain of UniProt O60573 (O60573 whole entry, looked up): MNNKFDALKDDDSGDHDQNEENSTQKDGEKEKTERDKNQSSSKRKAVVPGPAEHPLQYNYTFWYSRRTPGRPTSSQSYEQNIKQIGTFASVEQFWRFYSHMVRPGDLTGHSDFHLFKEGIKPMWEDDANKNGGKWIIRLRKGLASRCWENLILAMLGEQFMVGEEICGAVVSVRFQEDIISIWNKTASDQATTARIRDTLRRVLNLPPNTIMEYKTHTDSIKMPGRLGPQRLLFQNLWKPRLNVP
Chain of UniProt O00471 (O00471 whole entry, looked up): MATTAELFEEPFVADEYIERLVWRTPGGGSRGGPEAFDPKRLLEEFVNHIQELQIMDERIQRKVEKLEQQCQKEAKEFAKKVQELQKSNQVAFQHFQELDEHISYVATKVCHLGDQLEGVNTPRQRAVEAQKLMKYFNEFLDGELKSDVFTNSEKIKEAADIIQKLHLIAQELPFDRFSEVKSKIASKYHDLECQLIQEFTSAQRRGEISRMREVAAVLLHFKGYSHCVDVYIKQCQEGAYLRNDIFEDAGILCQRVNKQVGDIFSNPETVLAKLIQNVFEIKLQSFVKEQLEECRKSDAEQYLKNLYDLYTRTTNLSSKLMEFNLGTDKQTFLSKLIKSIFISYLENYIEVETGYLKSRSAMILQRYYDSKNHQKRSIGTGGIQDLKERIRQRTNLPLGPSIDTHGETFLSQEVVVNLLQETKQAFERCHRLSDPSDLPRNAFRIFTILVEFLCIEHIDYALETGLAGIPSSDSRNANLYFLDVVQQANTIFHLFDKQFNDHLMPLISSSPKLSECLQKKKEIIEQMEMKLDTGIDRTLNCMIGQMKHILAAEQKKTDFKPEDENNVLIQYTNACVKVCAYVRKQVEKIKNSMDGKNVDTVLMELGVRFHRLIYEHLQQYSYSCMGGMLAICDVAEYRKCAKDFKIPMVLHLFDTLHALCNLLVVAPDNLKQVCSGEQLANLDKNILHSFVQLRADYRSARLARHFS
Chain of UniProt Q7Z2Z2 (Q7Z2Z2 whole entry, looked up): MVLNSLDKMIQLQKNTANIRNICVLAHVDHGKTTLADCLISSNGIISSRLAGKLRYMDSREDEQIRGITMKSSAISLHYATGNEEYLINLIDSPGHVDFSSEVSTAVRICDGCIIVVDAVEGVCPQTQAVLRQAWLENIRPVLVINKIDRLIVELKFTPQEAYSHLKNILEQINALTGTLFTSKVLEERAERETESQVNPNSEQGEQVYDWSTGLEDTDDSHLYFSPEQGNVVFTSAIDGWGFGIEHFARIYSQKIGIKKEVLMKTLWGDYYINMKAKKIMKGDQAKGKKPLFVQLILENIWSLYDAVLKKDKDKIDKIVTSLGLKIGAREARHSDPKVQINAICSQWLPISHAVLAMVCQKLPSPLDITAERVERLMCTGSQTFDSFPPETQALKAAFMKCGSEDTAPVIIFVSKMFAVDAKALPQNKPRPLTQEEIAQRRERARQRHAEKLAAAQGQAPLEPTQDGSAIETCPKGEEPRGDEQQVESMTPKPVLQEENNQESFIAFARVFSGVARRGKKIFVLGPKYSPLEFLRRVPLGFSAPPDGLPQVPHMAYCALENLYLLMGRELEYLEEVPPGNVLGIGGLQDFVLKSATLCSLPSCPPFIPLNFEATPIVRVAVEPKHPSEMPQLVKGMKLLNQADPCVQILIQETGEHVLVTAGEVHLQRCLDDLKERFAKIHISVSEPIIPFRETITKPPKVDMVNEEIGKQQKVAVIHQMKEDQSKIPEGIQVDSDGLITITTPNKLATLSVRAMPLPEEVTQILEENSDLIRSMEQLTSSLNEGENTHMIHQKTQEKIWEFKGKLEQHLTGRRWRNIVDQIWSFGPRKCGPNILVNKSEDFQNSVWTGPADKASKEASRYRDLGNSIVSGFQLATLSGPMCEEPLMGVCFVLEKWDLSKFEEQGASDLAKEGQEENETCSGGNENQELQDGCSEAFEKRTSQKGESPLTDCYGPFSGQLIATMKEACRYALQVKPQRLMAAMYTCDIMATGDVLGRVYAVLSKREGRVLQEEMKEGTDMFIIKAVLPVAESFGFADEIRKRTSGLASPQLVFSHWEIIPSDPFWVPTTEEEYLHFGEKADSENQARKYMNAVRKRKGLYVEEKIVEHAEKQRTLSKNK
Chain of UniProt O75822 (O75822 whole entry, looked up): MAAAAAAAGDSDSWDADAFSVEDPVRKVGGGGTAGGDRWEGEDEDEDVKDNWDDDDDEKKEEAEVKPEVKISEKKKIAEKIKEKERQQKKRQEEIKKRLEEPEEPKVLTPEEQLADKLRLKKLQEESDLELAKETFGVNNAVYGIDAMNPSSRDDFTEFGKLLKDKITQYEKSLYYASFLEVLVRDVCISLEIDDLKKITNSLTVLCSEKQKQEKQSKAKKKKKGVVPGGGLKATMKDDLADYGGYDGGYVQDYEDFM
Chain of UniProt P50402 (P50402 whole entry, looked up): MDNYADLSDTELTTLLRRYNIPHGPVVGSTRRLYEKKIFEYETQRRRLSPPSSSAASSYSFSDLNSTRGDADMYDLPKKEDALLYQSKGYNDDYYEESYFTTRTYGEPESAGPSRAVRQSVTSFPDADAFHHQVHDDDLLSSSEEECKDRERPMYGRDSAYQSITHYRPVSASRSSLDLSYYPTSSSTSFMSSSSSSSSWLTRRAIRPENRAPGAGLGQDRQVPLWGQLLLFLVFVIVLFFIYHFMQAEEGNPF
Chain of UniProt Q9UBR2 (Q9UBR2 whole entry, looked up): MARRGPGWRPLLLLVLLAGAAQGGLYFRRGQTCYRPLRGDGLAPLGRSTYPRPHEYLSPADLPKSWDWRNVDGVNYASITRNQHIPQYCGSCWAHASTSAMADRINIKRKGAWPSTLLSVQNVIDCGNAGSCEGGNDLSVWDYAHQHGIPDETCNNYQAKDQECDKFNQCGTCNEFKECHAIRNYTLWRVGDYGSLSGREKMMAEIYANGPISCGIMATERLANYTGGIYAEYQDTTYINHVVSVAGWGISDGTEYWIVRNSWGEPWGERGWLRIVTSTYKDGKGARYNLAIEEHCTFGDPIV

Target | log2 fold change [1] | log2 fold change [2] | log2 fold change [3] | log2 fold change [4] | log2 fold change [5] | log2 fold change [6] | log2 fold change [7] | log2 fold change [8] | log2 fold change [9] | log2 fold change [10] | log2 fold change [11] | log2 fold change [12] | log2 fold change [13] | log2 fold change [14] | log2 fold change [15] | log2 fold change [16] | log2 fold change [17] | log2 fold change [18] | log2 fold change [19] | log2 fold change [20]
ERLIN1 (UniProt O75477) | -0.073 | -0.06 | 0.105 | 0.054 | -0.018 | -0.269 (active) | -0.007 | 0.098 | 0.012 | 0.068 | 0.011 | -0.018 | 0.028 | -0.01 | 0.031 | -0.02 | 0.014 | 0.065 | 0.014 | 0.028
EXOC5 (UniProt O00471) | -0.062 | -0.002 | -0.01 | 0.015 | -0.03 | -0.344 (active) | 0.014 | 0.078 | 0 | -0.061 | 0.006 | -0.022 | -0.007 | 0.056 | 0.017 | 0.046 | 0.08 | -0.028 | 0.118 | 0.031
DNM2 (UniProt P50570) | 0.022 | 0.017 | -0.023 | -0.02 | -0.081 | -0.075 | 0.029 | -0.014 | -0.012 | 0.076 | -0.016 | -0.043 | 0.009 | 0.024 | -0.057 | 0.016 | 0.033 | -0.007 | 0.036 | 0.054
DHX36 (UniProt Q9H2U1) | -0.053 | 0.014 | 0.001 | 0.111 | 0.009 | -0.025 | 0.056 | 0.153 | 0.031 | -0.206 | 0.015 | 0 | -0.034 | -0.033 | 0.111 | 0.012 | 0.02 | -0.005 | -0.031 | -0.064
DDB1 (UniProt Q16531) | 0.038 | 0.026 | 0.002 | -0.053 | -0.008 | 0.071 | -0.017 | -0.03 | 0.022 | -0.001 | -0.012 | 0.011 | 0.006 | 0 | -0.036 | -0.012 | -0.003 | -0.027 | 0 | -0.01
DNAJC7 (UniProt Q99615) | -0.041 | -0.012 | -0.007 | -0.014 | -0.022 | -0.117 | 0.023 | -0.034 | -0.003 | 0.04 | -0.006 | -0.037 | 0.029 | 0.042 | -0.01 | 0.029 | 0.098 | 0.02 | 0.032 | 0.064
CTSH (UniProt P09668) | 0.009 | 0.034 | 0.005 | 0.104 | 0.005 | -0.142 | -0.016 | -0.06 | 0.009 | -0.043 | -0.007 | 0.066 | 0.013 | 0.093 | -0.047 | 0.023 | -0.034 | 0.157 | 0.003 | -0.019
EMD (UniProt P50402) | 0.039 | 0.009 | -0.021 | -0.004 | 0.028 | -0.114 | 0.034 | 0.013 | 0.021 | -0.042 | -0.056 | 0.011 | -0.076 | -0.04 | 0.059 | -0.015 | 0.021 | -0.092 | 0.002 | 0.002
DYNC1I2 isoform 5 (UniProt Q13409) | 0.022 | 0.016 | 0.022 | 0.013 | -0.003 | 0.041 | 0.062 | -0.019 | -0.015 | -0.032 | -0.008 | -0.03 | -0.006 | 0.028 | 0.043 | -0.009 | 0.005 | -0.007 | -0.005 | -0.013
EIF4E2 (UniProt O60573) | 0.064 | -0.007 | -0.272 | 0.012 | -0.036 | -0.109 | 0.118 | 0.043 | 0.056 | 0.116 | -0.089 | -0.006 | 0.061 | 0.089 | 0.097 | 0.126 | 0.069 | 0 | 0.031 | 0.083
EIF3J (UniProt O75822) | 0.118 | -0.031 | 0.035 | 0.093 | -0.031 | -0.007 | -0.079 | -0.007 | -0.019 | -0.025 | 0.01 | -0.026 | -0.005 | 0.039 | -0.068 | 0.05 | -0.022 | 0.004 | 0.011 | 0.046
DBN1 isoform 3 (UniProt Q16643) | -0.06 | 0.099 | 0.061 | 0.072 | 0.151 | 0.047 | -0.02 | -0.005 | 0.05 | -0.091 | -0.079 | 0.045 | 0.016 | -0.002 | 0.104 | 0.075 | 0.032 | -0.062 | -0.026 | -0.038
DCTN1 isoform 4 (UniProt Q14203) | -0.101 | -0.02 | -0.001 | 0.114 | -0.086 | -0.303 (active) | 0.07 | 0.138 | -0.002 | 0.019 | 0.022 | -0.017 | 0.015 | -0.039 | 0.116 | -0.015 | 0.019 | 0.102 | 0.104 | 0.033
DMAC1 (UniProt Q96GE9) | 0.018 | 0.048 | 0.034 | -0.011 | 0.072 | 0.019 | 0.067 | -0.002 | 0.063 | -0.013 | -0.173 | 0.041 | 0.116 | 0.005 | -0.071 | -0.18 | -0.035 | -0.04 | -0.179 | 0.074
EFL1 (UniProt Q7Z2Z2) | 0.016 | -0.019 | -0.039 | -0.004 | -0.069 | -0.103 | 0.03 | 0.005 | -0.009 | -0.058 | -0.025 | 0.004 | 0.016 | 0.012 | -0.11 | 0.04 | 0.036 | 0.008 | 0.004 | 0.05
CTSZ (UniProt Q9UBR2) | 0.008 | -0.02 | 0.053 | -0.062 | 0 | -0.395 (active) | 0.082 | -0.076 | 0.015 | -0.036 | -0.009 | -0.004 | 0.025 | 0.002 | -0.009 | -0.026 | -0.045 | -0.017 | 0.152 | 0.027
